Shown are actives, neighbours in structure and some others; about 4.8% of the full set was active somewhere.
HepG2 tox: counter-screen for TGF-b inhibitors: cytotoxicity in HepG2 cells. HepG2 CAGA-GFP viability, ATP luminescence, 18 h. Potency, µM (doses to about 46.1 µM), for inactives: at the highest dose activity change, negative = cytotoxicity, actives largely listed as cytotoxic. 410,000 tested, 0.76% active. AID 588856; note: potency is the fitted concentration of half-maximal effect
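CellTiter-Glo luminescence gave cytotoxicity after 18 hours at 37 degrees C. The cells were HepG2 CAGA-GFP in 1% FBS DMEM, stimulated with 500 pg/mL TGF-beta after compound addition. %Activity was normalised to no-cell wells (complete cell-killing) and DMSO (no toxicity), and curves were fitted and classified.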
ATXN2 expr inh: ATXN2 expression inhibition; HEK-293 ATXN2-luciferase reporter, luminescence, 24 h; Potency, µM (top dose mostly 57 µM), for inactives: at the top dose activity change, negative = inhibition, most hits filed as inhibitors; 360,000 tested, 0.72% active; AID 1745845; note: potency is the fitted concentration of half-maximal effect; % is set by controls: 0 for no effect and ±100 for the full control effect; nearly all actives have a fitted effect of over 55% in size
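ATXN2-luciferase reporter cells (luciferase flanked by upstream and downstream ATXN2 gene portions) were treated 24 h at 37 °C with compounds at up to 57 uM. SteadyGlo luminescence gave expression; GF-AFC fluorescence gave viability.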
DRD3 agonist: activates the human D3 dopamine receptor; P35462; D3R DiscoveRx beta-arrestin cells, luminescence, 90 min; max activation, %; 410,000 tested, 0.58% active; AID 652048; in the data active = max activation above about 30%; note: 0% is about no effect
Target sequence (P35462 whole entry, looked up): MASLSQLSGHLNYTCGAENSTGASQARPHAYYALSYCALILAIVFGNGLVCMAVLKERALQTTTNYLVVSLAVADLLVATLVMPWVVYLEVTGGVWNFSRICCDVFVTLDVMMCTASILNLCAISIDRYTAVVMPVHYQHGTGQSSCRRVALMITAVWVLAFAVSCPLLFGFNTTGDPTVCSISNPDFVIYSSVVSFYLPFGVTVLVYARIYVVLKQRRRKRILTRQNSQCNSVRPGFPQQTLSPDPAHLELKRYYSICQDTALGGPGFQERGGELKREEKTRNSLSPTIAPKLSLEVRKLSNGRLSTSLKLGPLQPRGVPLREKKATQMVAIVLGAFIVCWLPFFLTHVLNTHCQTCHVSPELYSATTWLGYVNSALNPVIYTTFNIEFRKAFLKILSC
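Agonist-mode cell screen: cells plated at 1500/well and incubated overnight at 37 °C, then exposed to library compounds for 90 min at 37 °C. Detection reagent was added for 30–60 min at room temperature, and luminescence was read.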
TGFb inhibitor: inhibitors of TGF-b signaling; HepG2 CAGA-GFP TGF-b/SMAD3 reporter, GFP fluorescence, 18 h; TGF-beta stimulated, 500 pg/mL final; Potency, µM (top dose mostly 46.1 µM), for inactives: top-dose activity, negative = inhibition, actives largely listed as inhibitors; 410,000 tested, 1.2% active; AID 588855; note: potency is the fitted concentration of half-maximal effect; % is set by controls: 0 for no effect and ±100 for the full control effect; nearly all actives have a fitted effect of over 65% in size
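HEPG2 CAGA-GFP, 1000 cells/well; 2 h settle, 37 C; cpd via pin tool; TGF-b 500 pg/mL final; 18 h, 37 C; GFP imaging ex488/em500-530; %Activity normalised to -TGF-b and +DMSO controls; CRC fit, curve class.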
ATXN viability: cell viability loss in ATXN counter-screen; S2 cells (HEK-293 line with an ATXN2-luciferase reporter) viability, CellTiter-Fluor protease fluorescence, 24 h; Potency, µM (series often up to 56.7 µM), usual class: cytotoxic; 400,000 tested, 0.49% active; note: potency is the fitted concentration of half-maximal effect; nearly all actives have a fitted effect of over 40% in size
D3 antag: D3 dopamine receptor (human) antagonism. AID 652054. 360,000 tested, 2.5% active. D3R cells, DiscoveRx beta-arrestin luminescence, antagonist mode; active compounds read low. P35462. max response, negative = inhibition, %; in the data active = max response below about -50%; inconclusive = no clear call, values can overlap the other calls; note: % is set by controls: 0 for no effect and ±100 for the full control effect
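Cells plated overnight at 1500 cells/well, then exposed to library compounds with dopamine controls for 90 minutes at 37 degrees C. DiscoveRx reagent added for 30–60 minutes at room temperature; luminescence read, quantitative HTS format.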
Starred values were filed as active, the others as inactive; i = inactive; ? = inconclusive; . = no result shown. Unless noted, calls come from the whole dose curve; as a rule, active = well fitted curve in the direction sought with a large enough effect; inconclusive = small, poorly fitted or top-dose-only effect, or another doubt; inactive = no such curve, though single readings can be large; an effect the other way counts as inactive or inconclusive.

SMILES	HepG2 tox	ATXN2 expr inh	DRD3 agonist	TGFb inhibitor	ATXN viability	D3 antag
COC(=O)C[C@@H]1C[C@H]2c3cc(NC(=O)C4CCC4)ccc3O[C@H]2[C@@H](CO)O1	-12%	5%	0	-2%	i	-17
CCN1CCCC1CNC(=O)c1cnn(-c2nccc(-c3cc(OC)ccc3OC)n2)c1C (stereo not given)	.	.	.	.	i	.
CCOC(=O)C(=CNc1cc(C)nn1-c1ccccc1)C(=O)OCC	-13%	-33%	98*	-4%	i	20
CC(=O)c1cccc(NC(=O)c2nc3ccccc3n(C)c2=O)c1	-31%	12%	1	16%	i	.
COc1ccc(NC(=O)N(CCC(C)C)C(C)c2ccccn2)c(OC)c1 (stereo not given)	-40%	-11%	-5	-26%	i	-53*
O=C(NCC1(N2CCOCC2)CCCC1)c1cnn(-c2nccc(-c3ccco3)n2)c1C1CC1	.	.	.	.	i	.
c1ccc(CCn2nnnc2C(c2cccs2)N2CCN(Cc3ccc4c(c3)OCO4)CC2)cc1 (stereo not given)	-25%	-18%	-4	-20%	?	-67*
Cc1ccc(C)c(N2CCN(CCCNC(=O)CCn3c(=O)c4cccn4c4cccnc43)CC2)c1	-35%	-26%	-8	?	i	?
Cc1ccc(C(=O)Nc2cccc(C(=O)O)c2)cc1S(=O)(=O)N1CCCCC1	-12%	13µM*	-10	-7%	i	55
COc1ccc(-c2cc(C3CCN(c4cc(Cl)nc(N)n4)CC3)[nH]n2)cc1	-30%	?	37*	?	?	21
CC(=O)Nc1ccc(NC2=CC(=O)c3ccccc3C2=O)cc1	-27%	17%	-4	?	i	-17
Cc1ccccc1NC(=O)c1c(F)c(F)c(F)c(F)c1F	-10%	-11%	-11	-13%	i	-11
COc1cc2c(Oc3ccc(NC(=O)C4(C(=O)Nc5ccc(F)cc5)CC4)cc3F)ccnc2cc1OCCCN1CCOCC1	.	27µM*	.	.	.	.
Cc1ccc(N(CC(=O)NCCc2ccccc2)S(=O)(=O)N(C)C)cc1	-4%	4%	3	-7%	i	.
O=C(NCCc1ccccc1)c1ccc(CSc2nc3ccncc3n2Cc2ccc(F)cc2)cc1	-28%	-20%	-9	?	?	.
O=C(NCc1cccnc1)c1ccc(CN2CCc3ccccc3C2)cc1	-12%	-13%	0	6%	?	-75*
CCN(CC)CCCNC(=O)c1sc2nc(-c3ccc(F)cc3)cn2c1C	-20%	3%	-51	38%	?	-62*
Cc1ccc(Cl)cc1-c1cc(C(=O)Nc2ccc(F)cc2)[nH]n1	-35%	-38%	-18	?	?	-85*
Cc1cc(C)n(C(C)CC(=O)Nc2ccc(C)c(N(C)C)c2)n1 (stereo not given)	-7%	-1%	-17	2%	i	.
Cn1c(-c2ccccc2)cc2onc(-c3ccccc3)c2c1=O	-4%	-65%	0	-1%	i	-69*
COc1cc(CN2c3ccc(Br)cc3C(=O)CS2(=O)=O)cc(OC)c1	-59%	.	.	11µM*	.	.
CSc1nnc(CCNC(=O)/C=C/c2cccc(F)c2)n1-c1ccc(F)cc1	.	.	.	.	i	.
Cn1ccc2c(N(Cc3ccccc3)Cc3ccccc3)cc3c(c21)C1CCC3C1 (stereo not given)	-26%	-12%	-10	-17%	i	-56*
COc1ccc(-c2noc(CSc3nc(N)cc(=O)[nH]3)n2)cc1OC	-10%	.	-3	0%	.	.
CCc1ccc(N2CC(C(=O)N/N=C/c3cc([N+](=O)[O-])ccc3O)CC2=O)cc1 (stereo not given)	-18%	?	-13	-10%	i	-63*
SMILES	HepG2 tox	ATXN2 expr inh	DRD3 agonist	TGFb inhibitor	ATXN viability	D3 antag
COc1cc(OC)c(NC(=O)C(C)n2c(=O)cc(-c3ccccc3)c3c(C)nn(C)c32)cc1Cl (stereo not given)	-46%	9%	7	-6%	i	.
NNC(=O)CSc1cccc2cccnc12	-13%	2%	5	5%	i	10
O=C(COC(=O)Cc1ccccc1F)Nc1ccc2[nH]c(=O)[nH]c2c1	-49%	8%	-9	?	i	-5
CCc1ccc(S(=O)(=O)/N=C2\C=C(Nc3cccc(C(=O)O)c3)C(=O)c3ccccc32)cc1	-89%	32µM*	-37	?	25µM*	-93*
CCc1nc2c(OCC(=O)C(C)(C)C)cccn2c1N(C=O)CC(=O)N(C)C	2%	-2%	-24	-7%	i	-98*
CC(C)N(CCNC(=O)c1ccc(CS(=O)(=O)c2c(Cl)cccc2Cl)o1)Cc1ccccc1	-21%	-17%	-22	0%	i	-70*
CN(C)c1ccc(NC(=O)CCN2CCN(c3ccccn3)CC2)cc1	-16%	.	95*	11%	i	-4
COc1ccc(/C=C2/CCc3ccccc3C2=O)cc1OC	-30%	9%	5	-29%	?	-3
COc1cc(/C=C(/C#N)C(=O)NCCc2c[nH]c3ccccc23)ccc1OCc1ccccc1F	-21%	7.1µM*	4	1%	10µM*	-21
O=S(=O)(Nc1cc(F)ccc1F)c1ccc2[nH]c3c(c2c1)CCCCC3	11µM*	?	-5	?	?	.
Cc1cc(C)cc(NC(=O)C2CC23CCN(Cc2ccc4ncccc4c2)CC3)c1 (stereo not given)	.	.	.	.	i	.
c1ccc(CNc2ncnc3nc(N4CCOCC4)[nH]c23)cc1	-3%	.	.	-3%	.	.
COc1ccccc1N1CCN(CC(O)COc2cc(OC)c(OC)c(OC)c2)CC1 (stereo not given)	.	-4%	.	.	i	.
C=C1C(=O)[C@]23C[C@H]1CCC2[C@@]1(C)C(C[C@@H]3O)[C@](C)(C(=O)OC)CC[C@@H]1O (stereo not given in full)	5µM*	1.6µM*	-12	0.79µM*	.	-67*
COc1ccc(Cl)cc1-c1cc(C(=O)Nc2ccccc2)[nH]n1	-38%	13%	-19	3%	?	-26
CN(Cc1ccc(Cl)cc1)C(C(=O)NC1CCCCC1)c1cc2ccccc2o1 (stereo not given)	-14%	14%	-6	?	i	-3
Oc1ccccc1C1=Nc2ccccc2N=C(c2ccco2)C1	-30%	-2%	-18	-9%	i	8
